The record followed here is PMC5540273 (PLoS ONE, 2017).

Among the test systems are AURKA; AURKB; AURKC; AXL; BLK; BMPR1A; BMPR1B; BMPR2.
What all share (conditions): concentration: 1 μM,replicates: in singlicate; n = 1
The next test deals with T1, ASK2.
T1 construct: gene MAP3K6

In the next test the test system is T2, BIKE.
T2 construct: gene BMP2K
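Note: KINOMEscan kinase panel screen.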

`O=C(Nc1cccc(C(F)(F)F)c1)c1cccc(Oc2ccc3nccn3n2)c1`: the “%Inh” value in the test on ASK2 came out at 21%; in the test on AURKA, 5%; in the test with AURKB, 9%; in the test on AURKC, 6%; in the test with AXL it was 31%; in the test on BIKE it was 15%. In addition, the “%Inh” value in the test with BLK came to 6%; in the test with BMPR1A, 0%; with BMPR1B it was 12%; with BMPR2 it was 21%.
For `Cc1cccc(-c2nc(Nc3ccncc3)c3sccc3n2)n1` [GW869641], the “%Inh” value with ASK2 was 29%; in the test with AURKA it was 48%; in the test with AURKB, 43%; with AURKC it was 30%; in the test with AXL it was 33%; in the test with BIKE, 13%. Also, the “%Inh” value turned out to be 15% in the test on BLK, 4% in the test on BMPR1A, 82% with BMPR1B and 37% in the test with BMPR2.
As for `CCn1c(-c2nonc2N)nc2cncc(CNC3CCNCC3)c21.Cl` [SB-747651], the “%Inh” value in the test with ASK2 worked out at 8%; with AURKA, 6%; with AURKB, 23%; in the test on AURKC it was 0%; with AXL, 100%; with BIKE, 0%. Moreover, the “%Inh” value in the test with BLK is listed as 8%; in the test on BMPR1A, 0%; in the test with BMPR1B, 0%; in the test with BMPR2, 17%.
Take `CN1CCN(CCNc2nc3cc(Oc4ccc(NC(=O)Nc5cc(C(F)(F)F)ccc5F)cc4)ccc3[nH]2)CC1.Cl.Cl` [GW768504]: the “%Inh” value with ASK2 came out at 0%; with AURKA, 9%; in the test on AURKB, 22%; in the test on AURKC it was 13%; with AXL, 82%; in the test on BIKE, 0%. For the same molecule, the “%Inh” value with BLK is 14%; in the test with BMPR1A it was 12%; in the test with BMPR1B, 0%; in the test on BMPR2, 0%.
Consider `Cl.Cl.NC[C@H](CC1CCCCC1)NC(=O)c1ccc(-c2ccnc3[nH]ccc23)s1` [GSK1581428], for which the “%Inh” value with ASK2 came out at 26%; in the test with AURKA, 93.8%; in the test on AURKB, 96.8%; in the test on AURKC, 73%; with AXL it was 96.3%; with BIKE it was 99.1%. Also, the “%Inh” value is listed as 0% with BLK, 8% in the test on BMPR1A, 23% in the test on BMPR1B and 1% in the test with BMPR2.
In the case of `NC(=O)c1ccc(-c2cc3ncnc(SCC(=O)O)c3s2)cc1`, the “%Inh” value amounted to 0% with ASK2; 0% in the test with AURKA; 80% in the test with AURKB; 33% in the test with AURKC; 0% in the test with AXL; 1% in the test with BIKE. For the same molecule, the “%Inh” value in the test with BLK is on record as 0%; with BMPR1A it was 0%; in the test with BMPR1B, 1%; with BMPR2, 0%.
On to `O=C(Nc1ccc(Oc2ccc3nc(NC(=O)C4CC4)cn3n2)c(F)c1)c1cccn(-c2ccccc2)c1=O`, for which the “%Inh” value is 0% in the test with ASK2; 0% with AURKA; 4% with AURKB; 42% in the test on AURKC; 90.4% with AXL; 25% in the test with BIKE. For the same molecule, the “%Inh” value is 90.3% in the test with BLK, 12% in the test with BMPR1A, 0% in the test on BMPR1B and 0% in the test with BMPR2.
With `N#Cc1cccc(C(=O)NC2CCN(c3ccnc(Nc4ccc(F)cc4)n3)C2)c1` (centres unmarked) [GSK1379708], the “%Inh” value came to 0% with ASK2; 0% in the test on AURKA; 0% with AURKB; 33% in the test with AURKC; 20% in the test on AXL; 22% in the test with BIKE. The “%Inh” value came out at 32% in the test with BLK, 0% with BMPR1A, 0% with BMPR1B and 0% in the test with BMPR2.
